The full list was thinned out, with hits kept by preference.
RMI-FANCM inh – blocks RMI1/RMI2 complex binding to FANCM MM2 peptide | FP signal (polarization) at 33 µM | 70,000 tested, 0.58% active | AID 1159607 | Fluorescence polarization, RMI core complex with F-MM2 peptide; active compounds read low; in the data active = FP signal below about 40
* hit, by the source's call; ! = a repeat was not active.

SMILES | RMI-FANCM inh
COc1ccc2nc(-c3cccc(NC(=O)c4cc(Cl)ccc4OC)c3)cn2n1 | 70
CCN1CCc2c(sc(NC(=O)CS(=O)(=O)c3ccc(F)cc3)c2C(N)=O)C1 | 13*
CCOc1ccc(NC(=O)Cc2cc(=O)[nH]c(SCc3ccccc3)n2)cc1 | 61
CCOc1ccc(C2NC(=O)NC(CS(=O)(=O)c3ccc4c(c3)CCCC4)=C2C(=O)OC)cc1 (stereo not drawn) | 65
O=C(/C=C/c1cccs1)Nc1nccs1 | 60
O=C(O)c1cc(O)c2c(c1)[C@@H]([C@H]1c3cc(C(=O)O)cc(O)c3C(=O)c3c(O[C@H]4O[C@H](CO)[C@@H](O)[C@H](O)[C@H]4O)cccc31)c1cccc(O[C@H]3O[C@H](CO)[C@@H](O)[C@H](O)[C@H]3O)c1C2=O | 22*
O=C(NCCN1CCOCC1)C(=O)Nc1ccon1 | 64
CCOC(=O)C(=O)Nc1c(C)nc2ccc(C)cn2c1=O | 55
CC(C)N1CCc2c(sc(NC(=O)CN3C(=O)c4ccccc4C3=O)c2C(N)=O)C1 | -4*
COc1cc(C)c(C)cc1S(=O)(=O)Nc1ccc2c(c1)N(C(=O)c1cccs1)CC2 | 84
CN1CCN(C(c2ccccc2)c2ccccc2)CC1 | 69
Cc1cc(C)c(NC(=O)Cn2c(=O)cnc3cc(S(=O)(=O)N4CCCCC4)ccc32)c(C)c1 | 166
CCC(=O)Nc1ccc(C(=O)NCCNS(=O)(=O)c2ccc(OC)cc2)cc1 | 64
O=C1OC(/C=C/c2ccccc2)=NC/1=C/c1ccc2c(c1)OCO2 | 56
C(=NCc1ccccc1)c1ccc2c(c1)OCO2 | 53
O=C(Cc1ccc2c(c1)OCO2)N1CCCCC1 | 53
CC(C)c1cc(C(=O)NCc2ccco2)nn1-c1nc2ccccc2s1 | 84
COc1ccc(-c2cc(C(F)(F)F)n3nc(-c4cccs4)cc3n2)cc1OC | 9*
Cc1cc(F)ccc1S(=O)(=O)NCC1CCN(C2CCCC2)CC1 | 78
Cc1ccnc(NC(c2ccco2)c2c(C)[nH]c3ccccc23)c1 (stereo not drawn) | 88
Oc1c(Cl)cc(Cl)cc1C=Nc1nc2c(s1)CCCC2 | 33
Cc1ccc(-c2ccc(=O)n(CCCNS(=O)(=O)c3ccc4c(c3)OCCO4)n2)cc1 | 55
N#Cc1c(-c2ccco2)c2c([nH]c1=O)-c1ccccc1OC2 | -3*
O=C(OCC(O)CO)c1ccccc1Nc1ccnc2cc(Cl)ccc12 (stereo not drawn) | -4*!
Cc1ccc(N(C(=O)c2cc([N+](=O)[O-])cc([N+](=O)[O-])c2)C2C=CS(=O)(=O)C2)cc1 (stereo not drawn) | 52
SMILES | RMI-FANCM inh
CCc1ccc(OC)c(S(=O)(=O)NCc2ccsc2)c1 | 69
O=[N+]([O-])c1cccnc1Sc1nccc(-c2ccco2)n1 | 54
COc1ccc(-c2cc3c(SCC(=O)NCc4ccccc4OC)nccn3n2)cc1 | 92
Cc1nnc(SCC(=O)N2CCCCCC2)c2c1cnn2-c1ccccc1 | 66
Cc1ccc(C)c(C(O)=C2C(=O)C(=O)N(CCN(C)C)C2c2ccccc2)c1 (stereo not drawn) | 59
COc1ccc(-c2nnc(NC(=O)c3ccnn3C)o2)cc1 | 69
CCOC(=O)N1CCc2c(sc(NC(=O)c3ccc(C(C)(C)C)cc3)c2C#N)C1 | 80
Cc1oc(-c2cccc(C(F)(F)F)c2)cc1C(=O)Nc1ccc(S(N)(=O)=O)cc1 | 64
Cc1c(Cl)cccc1NC(=S)NC(C)C(c1cccs1)N1CCOCC1 (stereo not drawn) | 60
Cc1nc2sc(C)c(C)n2c(=O)c1NC(=O)c1cccnc1 | 68
O=C(CCc1nc2sc3c(c2c(=O)[nH]1)CCCCC3)N1CCN(Cc2ccc3c(c2)OCO3)CC1 | 28*
CC(=O)N1N=C(c2ccc3c(c2)OCO3)CC1c1cccc2nccnc12 (stereo not drawn) | 61
CS(=O)(=O)c1cccc(C(=O)Nc2nc3c(F)cccc3s2)c1 | 52
CCOC(=O)CN1C(c2ccccc2F)Nc2ccc(Br)cc2C1c1ccccc1 (stereo not drawn) | 27*
Cc1cc(C(=O)CCl)c(C)n1-c1ccc(F)c(Cl)c1 | 75
CCOC(=O)c1c(N)oc2c(-c3ccc(C)cc3)c3c(C(=O)OCC)c(N)oc3cc12 | 22*
c1ccc(OCCCn2c(C3CC3)nc3ccccc32)cc1 | 62
COc1ccc(OC)c(S(=O)(=O)Nc2cc3c4c(c2)CCC(=O)N4CCC3)c1 | 52
O=C1Nc2ccccc2Oc2ccc(NC(=O)C34CC5CC(CC(C5)C3)C4)cc21 | 59
N#Cc1ccc2nc(C(O)C(O)c3nc4ccc(C#N)cc4[nH]3)[nH]c2c1 (stereo not drawn) | 29*
COc1ccc(-c2nn(-c3ccccc3)cc2/C=C2\SC(=O)NC2=S)cc1 | 27*
CC(C)N1CCc2c(sc(NC(=O)Cc3ccc(F)cc3)c2-c2nc3ccccc3s2)C1 | 500
COC(=O)Cc1nc(NC(=O)C2CCC2C(=O)O)sc1C (stereo not drawn) | 56
COc1ccc(-c2cn3c(C(=O)N(C)Cc4ccccc4)csc3n2)cc1 | 64
COc1ccc(C(=O)NCc2nnc(SCC(=O)Nc3cc(C(F)(F)F)ccc3Cl)n2-c2ccc(Br)cc2)cc1OC | 62
SMILES | RMI-FANCM inh
COC(CNc1cccc(F)c1C#N)OC | 44
CCC(=O)O[C@H]1[C@H](O[C@@H]2[C@@H](C)[C@H](O[C@H]3C[C@@](C)(OC)[C@@H](O)[C@H](C)O3)[C@@H](C)C(=O)O[C@H](CC)[C@@](C)(O)[C@H](O)[C@@H](C)C(=O)[C@H](C)C[C@@]2(C)O)O[C@H](C)C[C@@H]1N(C)C | 62
CC(C)Sc1ccc(C(=O)Nc2ncnc3sccc23)cc1 | 55
COC(=O)c1c(C)[nH]c(C(=O)CN2CCCCCC2)c1C | 6*
CCOc1ccc(S(=O)(=O)Nc2cc(-c3c(O)ccc4ccccc34)c(O)c3ccccc23)cc1 | 56
CC(C)CCn1c(O)c(N=Nc2c(Cl)cc(Cl)cc2Cl)c2ccccc21 | 59
COc1ccc(C2CC(=O)C3=C(C2)Nc2nnnn2C3c2cc(OC)c(O)c(OC)c2)cc1 (stereo not drawn) | 56
O=C(CCCS(=O)(=O)Cc1ccccc1)N(Cc1ccccc1)c1nc2ccc(F)cc2s1 | 73
COc1cc(C)c(C)cc1S(=O)(=O)NCC(c1ccc(N(C)C)cc1)N1CCc2ccccc21 (stereo not drawn) | 19*
CCOC(=O)N1CCN(C(c2ccccn2)c2c(-c3ccccc3)n(O)c3ccccc23)CC1 (stereo not drawn) | 26*
COc1ccc(-c2cc3nc(C)cc(C)n3n2)cc1OC | 64
Cc1sc2sc(-c3ccccc3)c(N)[n+]2c1C | 72
Cc1ccc(S(=O)(=O)CCC(=O)Nc2sc3c(c2C(N)=O)CCC(C)C3)cc1 (stereo not drawn) | 83
Cc1nc(-n2nc(-c3ccco3)cc2NC(=O)COc2ccc(Cl)cc2)[nH]c(=O)c1C | 57
O=[N+]([O-])c1ccc(/C=C/c2nccc3ccsc23)cc1 | 60
CS(=O)(=O)N1CCSC1c1cccc(Cl)c1 (stereo not drawn) | 62
C(=C\c1ccccc1)/CN1CCN(C(c2ccccc2)c2ccccc2)CC1 | 54
Cc1ccc2c(c1)N(Cc1nc(-c3ccc(OC(F)(F)F)cc3)no1)C(=O)CO2 | 68
c1ccc(-c2csc(-c3ccc(-c4ccccn4)s3)n2)cc1 | 71
O=C(Cc1ccccc1Cl)NCCOc1cc(N2CCCCC2)ncn1 | 60
Cc1ccc(N/C=C(\C#N)c2nc3ccccc3[nH]2)cc1 | 63
COc1ccc(N=Nc2cc(C)c3cc(C(C)C)ccc(C)c2-3)cc1 | -11*
Cc1ccc(C)c(OCCn2c(C3CC(=O)N(Cc4ccccc4)C3)nc3ccccc32)c1 (stereo not drawn) | 60
O=C(c1ccc2c(c1)OCCO2)N1CCCCC1 | -20*
CC(=O)ON1C(=O)c2cccc3c([N+](=O)[O-])ccc(c23)C1=O | -6*
O=C(NC1CCCC1)NC1CC(=O)N(c2ccc(Cl)cc2)C1 (stereo not drawn) | 58
N#C/C(=C\c1cn[nH]c1-c1ccccc1)c1nc2ccccc2s1 | 68
Cn1c(=O)n(CC(=O)NC(C)(C)C)c(=O)c2c(N3CCN(C(=O)c4ccco4)CC3)ccnc21 | 61
Cc1ccc(-c2c(C)sc3ncn4nnnc4c23)cc1 | 73

Screens as filed in PubChem BioAssay.
